Among the data in PubChem BioAssay (NCI) are growth values, retold here.

Structures are written as SMILES. Compounds without any hit were thinned out: in the full panel of roughly 83,000, 20% have a hit.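 Note: values are percent growth. 100 is the growth of untreated cells, values between 100 and 0 indicate rising inhibition; between -100 and 0 indicates cell death.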 Values without a mark were called inactive. The source made the active and inactive calls. The calls were made as follows: active = growth percent below 10; inactive = the rest.

Holding throughout (assay): NCI-60 one-dose screen, 48 h (100 = growth as untreated, 0 = no growth, -100 = all killed)
Holding throughout (conditions): 10 µM unless noted

In experiment [1] the test system is NCI-H23 lung.
Experiment [2] has as its system NCI-H226 lung.
For experiment [3], the system named is NCI-H322M lung.
Experiment [4] concerns HOP-62 NSCLC.
Experiment [5] deals with NCI-H460 lung.
In experiment [6] the test system is HOP-92 NSCLC.
Experiment [7] relates to NCI-H522 lung.
Experiment [8] relates to A549/ATCC NSCLC.
Experiment [9] deals with 786-0 renal.
In experiment [10] the test system is COLO 205 colon.
The subject of experiment [11] is DU-145 prostate.
For experiment [12], the system named is K-562 leukemia.
Experiment [13] relates to MALME-3M melanoma.
The subject of experiment [14] is MDA-MB-231 breast.
For experiment [15], the system named is RXF 393 renal.
For experiment [16], the system named is SF-268 CNS.
In experiment [17] the test system is SF-295 CNS.
Experiment [18] concerns SF-539 CNS.
Experiment [19] has as its system UACC-257 melanoma.
The test system of experiment [20] is M14 melanoma.

On to `CCN1CCN(CCCN(C[C@H]2Cc3ccccc3CN2)[C@H]2CCCc3cccnc32)CC1`, for which the growth is 101% in experiment [1]; 83.7% in experiment [2]; 79.7% in experiment [3]; 65.2% in [4]; 89.8% in [5]; 60.3% in experiment [6]. The growth in experiment [7] is 89.3%; in [8], 90.9%; in [9], 83.3%; in experiment [10], 97.2%; in [11], 96.7%; in [12], 63.5%. Further, the growth in experiment [13] is 113%; in experiment [14] it was 77.4%; in experiment [15] it was 93.8%; in experiment [16] it was 75.9%; in [17], 90.7%; in [18], 94.2%. Also, the figures for the growth in [19] and in [20] were 80.4% and 87.3%, respectively.

On to `Cc1ccccc1N1C(c2ccccc2)=NNC12C=CC(=O)C=C2Cl` (stereo not given), for which the growth in experiment [1] was 98.1%; in [2], 115%; in [3], 95.4%; in experiment [4], 98.3%; in experiment [5] it was 115%; in [6] it was 114%. The growth in experiment [7] is 95.2%; in experiment [8] it was 75.5%; in experiment [9], 106%; in experiment [10] it was 99.3%; in [11], 110%; in [12] it was 96.4%. Also, the growth in [13] was 98.6%; in experiment [14], 111%; in [15], 132%; in experiment [16], 99.1%; in [17], 108%; in experiment [18], 93.4%. Moreover, the growth in experiment [19] was 81.1%; in experiment [20], 105%.

On to `COc1cc2nccc(Oc3ccc(NC(=O)C4(C(=O)Nc5ccc(F)cc5)CC4)cc3)c2cc1OC`, for which the growth in experiment [1] was 14.4%; in [2] it was 11.7%; in experiment [3] it was 12.1%; in experiment [4], 9.04% (active); in experiment [5], 6.12% (active); in experiment [6], -36.9% (active). The growth in [7] is 11.4%; in experiment [8], 2.35% (active); in [9] it was 13.1%; in experiment [10], -44.7% (active); in [11], 27.3%; in experiment [12], 0.49% (active). In addition, the growth in experiment [13] was 0.11% (active); in experiment [14] it was 4.99% (active); in experiment [15] it was -25.5% (active); in [16], 34%; in [17], -8.99% (active); in experiment [18] it was -10.2% (active). The figures for the growth in experiment [19] and in experiment [20] were -12.6% (active) and -11.6% (active), respectively.

On to `NC[C@@](O)(c1ccc(Cl)cc1)c1ccc(-c2cn[nH]c2)cc1`, for which the growth in [1] was 27.4%; in experiment [2], 43.9%; in experiment [3], 10.3%; in experiment [4], 15.2%; in experiment [5], 23.1%; in experiment [6], -1.15% (active). Moreover, the growth was 17.7% in [7]; 18.3% in experiment [8]; 6.12% (active) in experiment [9]; -22.8% (active) in experiment [10]; 30.3% in experiment [11]; 17.2% in experiment [12]. For the same compound, the growth in experiment [13] is -24.7% (active); in [14] it was 31.7%; in [15], -6.86% (active); in experiment [16], 35.5%; in [17], 28.6%; in experiment [18], 3.43% (active). The growth in experiment [19] is -23.9% (active); in experiment [20], 7.61% (active).

Turning to `COc1cccc(Nc2ncnn3ccc(CN4CC[C@@H](N)[C@H](O)C4)c23)c1`, the growth in experiment [1] is 36.3%; in [2], 5.97% (active); in experiment [3] it was 0.241% (active); in [4], 18.7%; in experiment [5] it was 73.8%; in experiment [6], 26.3%. For the same compound, the growth in [7] was 14.4%; in experiment [8], 12.1%; in experiment [9], 13.1%; in experiment [10], 34.6%; in [11], 27.1%; in [12], 2.52% (active). Further, the growth in experiment [13] was 86.4%; in experiment [14], 31.3%; in experiment [15], -41.4% (active); in experiment [16], 45.1%; in experiment [17] it was 72.9%; in experiment [18] it was -2.77% (active). The growth in [19] is 76.1%; in experiment [20] it was 96%.

`O=C1C=CC2(NN=C(c3ccccc3)N2c2ccccc2)c2cccc(O)c21` (stereo not given): the growth is 9.65% (active) in experiment [1]; 51.9% in experiment [2]; 83.9% in experiment [3]; 21.5% in experiment [4]; 34.1% in [5]; 117% in experiment [6]. Moreover, the growth in experiment [7] was 28.7%; in experiment [8], 14.8%; in experiment [9] it was 102%; in experiment [10], 80.8%; in [11] it was 35.7%; in experiment [12] it was 28.6%. Further, the growth in experiment [13] was 11.6%; in experiment [14], 75.6%; in [15], 120%; in experiment [16] it was 49.4%; in [17], 17.1%; in experiment [18], 25.4%. For the same compound, the growth in experiment [19] is 3.12% (active); in experiment [20], 8.81% (active).

Turning to `CCCCCCCCCNCCCCCCCCC`, the growth in experiment [1] is 40.4%; in experiment [2], 69.6%; in [3] it was 113%; in [4], 76.3%; in experiment [5] it was 103%; in experiment [6], 8.18% (active). Moreover, the growth is -3.05% (active) in [7]; 99.3% in [8]; 66.5% in [9]; -92.8% (active) in experiment [10]; 76.5% in experiment [11]; 5.9% (active) in experiment [12]. Further, the growth in experiment [13] is 18.4%; in experiment [14], 66.3%; in experiment [15] it was 50.5%; in experiment [16], 79.8%; in experiment [17], 66.6%; in [18], 56.7%. Moreover, the growth was 67.2% in experiment [19] and -48.6% (active) in [20].
